Experimental findings from PubChem BioAssay (NCATS) are described below.

Experiment [1] in a line: Quantitative High-Throughput drug screen in 47 multiple myeloma cell lines against the NCATS MIPE library collection: PE2_PLB cell viability assay (AID 1919869). Further: nearly all actives have a fitted effect of over 35% in size. In short, it runs like this: (§1)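 500 cells/well; MIPE 4.0 drugs pin-transferred; 48 h, 37C, 5% CO2. CellTiter-Glo, 5 min RT, luminescence. Controls: DMSO 100%, media 0%.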
The nature of experiment [2]: Quantitative High-Throughput drug screen in 47 multiple myeloma cell lines against the NCATS MIPE library collection: RPMI8226_ATCC cell viability assay (AID 1919871). Further: nearly all actives have a fitted effect of over 30% in size. In short, it runs like this: as §1
A short description of experiment [3]: Quantitative High-Throughput drug screen in 47 multiple myeloma cell lines against the NCATS MIPE library collection: KMS11_JCRBsus cell viability assay (AID 1919873). Further: nearly all actives have a fitted effect of over 50% in size. In short, it runs like this:
as §1

Experiment [4] can be described thus: qHTS profiling for inhibitors of Plasmodium falciparum proliferation (AID 504749).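 On activity, negative = inhibition: 0% = DMSO vehicle and full inhibition = artemisinin control.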 On all read-outs here: nearly all actives have a fitted effect of over 60% in size. The settings on record: P. falciparum in erythrocytes, SYBR Green DNA, 72 h; for activity, negative = inhibition: at 12.8 µM (top of the series). In short, it runs like this: (§2)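 SYBR Green fluorescence (ex 485 nm, em 535 nm) reports parasite DNA after 72 h compound exposure of infected red cells at 0.3% parasitemia, 2.5% hematocrit; signal normalized to 0.29 uM artemisinin and vehicle wells.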

The next experiment concerns 3D7. The experiment is described as above. The settings on record: P. falciparum in erythrocytes, SYBR Green DNA, 72 h; series mostly up to 28.7 µM. In short, it runs like this:
as §2

The next experiment relates to 7G8. Described as above. Conditions: P. falciparum in erythrocytes, SYBR Green DNA, 72 h; series mostly up to 28.7 µM. A digest of the protocol:
as §2

The subject of a further experiment is AA1029. The description is as above. The settings on record: P. falciparum in erythrocytes, SYBR Green DNA, 72 h; series mostly up to 28.7 µM. In short, it runs like this:
as §2

For the next experiment, the system named is AS120. The description is as above. Conditions: P. falciparum in erythrocytes, SYBR Green DNA, 72 h; series mostly up to 28.7 µM. A digest of the protocol: as §2
The test system of the next experiment is ATS189. Described as above. The settings on record: P. falciparum in erythrocytes, SYBR Green DNA, 72 h; series mostly up to 28.7 µM. A digest of the protocol:
as §2

Another experiment concerns ATS95. The description is as above. The settings on record: P. falciparum in erythrocytes, SYBR Green DNA, 72 h; series mostly up to 28.7 µM. In short, it runs like this: as §2
The next experiment deals with C2A. Described as above. Conditions: P. falciparum in erythrocytes, SYBR Green DNA, 72 h; series mostly up to 28.7 µM. In short, it runs like this: as §2
In another experiment the test system is CP185. The experiment is described as above. Conditions: P. falciparum in erythrocytes, SYBR Green DNA, 72 h; series mostly up to 28.7 µM. A digest of the protocol:
as §2

The test system of a further experiment is CP191. The description is as above. The settings on record: P. falciparum in erythrocytes, SYBR Green DNA, 72 h; series mostly up to 28.7 µM. In short, it runs like this: as §2
The next experiment concerns CP192. Described as above. The settings on record: P. falciparum in erythrocytes, SYBR Green DNA, 72 h; series mostly up to 28.7 µM. A digest of the protocol: as §2
The test system of the next experiment is CP194. The description is as above. The settings on record: P. falciparum in erythrocytes, SYBR Green DNA, 72 h; series mostly up to 28.7 µM. A digest of the protocol: as §2
Experiment [5] is described as follows: Quantitative High-Throughput drug screen in 47 multiple myeloma cell lines against the NCATS MIPE library collection: OPM2_DSMZ cell viability assay (AID 1919872). Further: nearly all actives have a fitted effect of over 30% in size. In short, it runs like this: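 CellTiter-Glo ATP luminescence gave viability after 48 h compound treatment at 37C of 500 multiple myeloma cells per well. Normalisation used DMSO-only wells as 100% and media-only wells as 0% viability; primary qHTS of approved and investigational drugs.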

Experiment [6] in a line: qHTS drug screen for cell cycle checkpoint inhibitors in PARPi-resistant BRCA-mutant ovarian cancer cell lines. (AID 1963452; calls by dose curve). Conditions: PEO1/OlaR viability, CellTiter-Glo luminescence, 96 h; for Z-AUC: stronger effect = lower value. A digest of the protocol: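 PEO1, PEO4 and PEO1/OlaR ovarian cancer cells, 600 per well, exposed 96 h at 37C to a dilution series. Viability read by CellTiter-Glo luminescence, normalized to DMSO and empty wells; activity summarized as Z-AUC.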

The nature of experiment [7]: Quantitative High-Throughput drug screen in 47 multiple myeloma cell lines against the NCATS MIPE library collection: PCM6_Riken cell viability assay (AID 1919870). Further: nearly all actives have a fitted effect of over 30% in size. In short, it runs like this:
as §1

The nature of experiment [8]: Quantitative High-Throughput drug screen in 47 multiple myeloma cell lines against the NCATS MIPE library collection: KMS28BM_JCRB cell viability assay (AID 1919874). Further: nearly all actives have a fitted effect of over 35% in size. In short, it runs like this:
as §1

Experiment [9] in a line: qHTS for identification of novel therapeutic agents for treatment of microphthalmiaassociated transcription factor (MiT) renal cell carcinoma (RCC) (AID 1963991; calls by dose curve). The settings on record: CellTiter-Glo, 48 h; for z-score: stronger effect = lower value. A digest of the protocol:
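Curves over 11 concentrations were fitted to CellTiter-Glo luminescence, scaled between empty wells (0%) and DMSO (100%) viability. Cells were UOK109, UOK124 and UOK145 TFE3-fusion RCC lines at 500/well, exposed 48 hours at 37 C.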

Setting [10] is: measured here: PEO1 parental Z-AUC.
The mark [11] stands for this setting: TFE3-RCC UOK109 viability, measured here: UOK109 Z-AUC.
Setting [12] is: TFE3-RCC viability, measured here: UOK124 Z-AUC.
Setting [13] is: TFE3-RCC viability, measured here: UOK145 Z-AUC.

Records with an inconclusive call do not appear. The source made the active and inactive calls. Unless noted, the call rests on the fitted dose curve; in most records, active means well fitted curve in the direction sought with a large enough effect; inconclusive means small, poorly fitted or top-dose-only effect, or another doubt; inactive means no such curve, though single readings can be large; an effect the other way counts as inactive or inconclusive.
Potency means the concentration at half of the fitted maximal effect.

`CCC1=C[C@@H]2CN(C1)Cc1c([nH]c3ccccc13)[C@@](C(=O)OC)(c1cc3c(cc1OC)N(C)[C@@H]1[C@@](O)(C(=O)OC)[C@H](OC(C)=O)[C@]4(CC)C=CCN5CC[C@]31[C@@H]54)C2`: the Potency in experiment [1] was 26.4 nM (active); in [2], 118 nM (active); in experiment [3] it was 8.3 nM (active); in experiment [4] (parasite line A), 3160 nM (active); in experiment [4] (parasite line B), 5010 nM (active); with 3D7, 3160 nM (active). Besides, the Potency in the experiment on 7G8 is 2240 nM (active); in the experiment on AA1029, 1580 nM (active); in the experiment with AS120 it was 1410 nM (active); with ATS189, 1780 nM (active); with ATS95, 2000 nM (active); with C2A it was 1260 nM (active). Also, the Potency in the experiment with CP185 was 3160 nM (active); with CP191, 3980 nM (active); in the experiment with CP192 it was 4260 nM (active); in the experiment on CP194 it was 3380 nM (active).

On to `Cc1nc(N)ncc1-c1nc(N2CCOCC2)c2sc(C(C)(C)O)cc2n1`, for which the Potency in [1] was 1050 nM (active); in experiment [2] it was 264 nM (active); in experiment [5], 3720 nM (active); in [3], 83.3 nM (active). For the same compound, the values for the Z-AUC in [6], in [6] (setting [10]) and in experiment [6] (measured here: PEO4 Z-AUC) were 0.231 (inactive), 0.219 and 0.116, respectively.

Turning to `CC[C@H](CO)Nc1nc(NCc2ccccc2)c2ncn(C(C)C)c2n1`, the figures for the Potency in experiment [1], in experiment [7] and in experiment [3] were 14800 nM (active), 9350 nM (active) and 20900 nM (active), respectively. Further, the Z-AUC was 0.956 (inactive) in [6], 1.03 in experiment [6] (setting [10]) and 1.29 in experiment [6] (measured here: PEO4 Z-AUC).

Consider `Cc1cn2cc(C(=O)N(C)CCO)cc(N[C@@H]3CCOc4cccc(C)c43)c2n1`, for which the Potency entry in [1], in [2], in [3] and in experiment [8] was “inactive” each time. The Z-AUC is 1.4 (inactive) in experiment [6], 1.4 in experiment [6] (setting [10]) and 1.61 in [6] (measured here: PEO4 Z-AUC).

For the compound `C[C@H]1C[C@@H]2[C@@H]([C@@H](O)C[C@@]3(C)[C@H]2CC[C@]3(O)C(=O)CO)[C@@]2(C)C=CC(=O)C=C12`, the Potency entry (in [1]; in experiment [5]; in [8]; with 3D7; in the experiment on 7G8; in the experiment on AA1029) was “inactive” throughout. Besides, the Potency result in the experiment with AS120, with ATS189, in the experiment on ATS95, in the experiment on C2A, in the experiment on CP185 and in the experiment on CP191 was “inactive” in each case. For the same compound, the Potency entry in the experiment on CP192 and in the experiment on CP194 was “inactive” in each case. In experiment [3], the Potency is 105 nM (active). Moreover, the figures for the z-score in [9] (setting [11]), in experiment [9] (setting [12]) and in experiment [9] (setting [13]) were 0.15, 0.208 and 0.428, respectively. The activity, negative = inhibition in [4] (parasite line A) is -0.344% (inactive); in [4] (parasite line B), -25.6% (inactive).

For the compound `Cc1cc(Nc2cc(NC(=O)c3c(Cl)cccc3Cl)ccn2)nc(N)n1`, the Potency in experiment [1] was 2960 nM (active); in [7], 2350 nM (active); in experiment [3], 372 nM (active). In addition, the values for the Z-AUC in [6], in [6] (setting [10]) and in [6] (measured here: PEO4 Z-AUC) were -0.241 (inactive), -1.26 and -0.959, respectively.

For the compound `O=C(O)CCCc1c[nH]c2ccccc12`, the Potency entry in experiment [1], in [5] and in experiment [8] was “inactive” each time. Further, the Z-AUC in experiment [6] is 0.341 (inactive); in [6] (setting [10]), 0.661; in [6] (measured here: PEO4 Z-AUC) it was 0.6. For the same compound, the figures for the z-score in experiment [9] (setting [11]), in experiment [9] (setting [12]) and in experiment [9] (setting [13]) were 0.907, 0.701 and 0.654, respectively.

In the case of `Nc1ccc(C(=O)c2cc3c(ccc4ccccc43)[nH]2)cc1`, the results for the Potency in experiment [1], in experiment [3] and in [8] were 2960 nM (active), 743 nM (active) and 935 nM (active), respectively. Also, the Z-AUC is -0.0185 (inactive) in [6], -0.727 in experiment [6] (setting [10]) and -0.792 in [6] (measured here: PEO4 Z-AUC).

As to `COc1ccc(CC2c3cc(OC)c(OC)cc3CC[N+]2(C)CCC(=O)OCCCCCOC(=O)CC[N+]2(C)CCc3cc(OC)c(OC)cc3C2Cc2ccc(OC)c(OC)c2)cc1OC` (stereo not drawn), the values for the viability (% of control) in experiment [1] and in [3] were 81% [at 5.15 µM] (inactive) and 114% [at 5.15 µM] (inactive), respectively. Besides, the viability, % of control in experiment [8] was 110% [at 5.15 µM] (inactive). Moreover, the values for the Z-AUC in [6], in experiment [6] (setting [10]) and in experiment [6] (measured here: PEO4 Z-AUC) were 0.349 (inactive), 0.569 and 0.213, respectively. In addition, the z-score in experiment [9] (setting [11]) was found to be 1.41; in experiment [9] (setting [12]), 1.48; in experiment [9] (setting [13]) it was 1.15.

As for `C[C@@H]1CN(CC(=O)Nc2ccc3c(c2)Cc2cccc(-c4cc(=O)cc(N5CCOCC5)o4)c2S3)C[C@H](C)O1`, the Potency is 13200 nM (active) in experiment [1], 9350 nM (active) in experiment [7] and 16600 nM (active) in experiment [3]. Also, the Z-AUC in experiment [6] was 0.729 (inactive); in [6] (setting [10]), 0.761; in experiment [6] (measured here: PEO4 Z-AUC) it was 0.901.

Consider `NC(=O)Nc1cc(-c2cccc(F)c2)sc1C(=O)N[C@H]1CCCNC1`, for which the Potency in experiment [1] was 469 nM (active); in experiment [7], 4690 nM (active); in experiment [3], 526 nM (active); in experiment [8], 1870 nM (active); in experiment [6] it was 110 nM (active); in [9] (TFE3-RCC UOK109 viability, active = Z-AUC below -0.8 in all three lines), 935 nM (active). The Z-AUC was -1.9 in experiment [6] (setting [10]) and -1.5 in experiment [6] (measured here: PEO4 Z-AUC). For the same compound, the z-score is -1.42 in [9] (setting [11]), -1.69 in experiment [9] (setting [12]) and -1.85 in experiment [9] (setting [13]).
